Six1-Eya2 blk: Six1/Eya2 interaction inhibition; activity change, % (no concentration beside the values); AlphaScreen GST-Six1/His-Eya2 binding, biochemical; stronger effect = lower value; AID 651725; 360,000 tested, 0.56% active; in the data active = activity change below about -65%; inconclusive = mostly about -30% to -63%
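GST-Six1 + His-Eya2 (5X stock: 250/500 nM); Tris pH 8.0, 300 mM NaCl, 0.05% BSA, 0.02% Tween 20; GSH donor/Ni acceptor beads; 1 h 37 °C dark; AlphaScreen readout.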
RORg inh: blocks mouse ROR gamma transcriptional activity; Drosophila S2 Gal4-RORgamma UAS-luciferase reporter, 20 h; Potency, µM (highest dose often 53.6 µM), for the others: top-dose activity change, negative = inhibition, usual class: inhibitors; 310,000 tested, 5.4% active; also: potency is read from the fitted curve at half-maximal effect; nearly all actives have a fitted effect of over 60% in size
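A Gal4/UAS one-hybrid system in insect cells: metallothionein-promoter Gal4–ROR gamma fusion plus Photinus luciferase reporter. Copper sulfate 700 uM final, 20 hr ambient incubation, luminescent detection after 10 min with reagent.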
CtBP-E1A blk: blocks the CtBP interaction with E1A; AlphaScreen GST-E1A/His-CtBP binding, 1536-well; stronger effect = lower value; activity change, % (no concentration beside the values); 340,000 tested, 0.49% active; AID 651724; in the data active = activity change below about -65%; inconclusive = mostly about -30% to -63%
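GST-E1A and His-tagged CtBP (125 nM each as 5X stock) were preincubated with pin-transferred compound for 2 h at 37 °C in the dark, then glutathione donor and nickel acceptor beads were added for 1 h before AlphaScreen reading.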
Gal4-VP16 FLuc: Gal4-VP16 reporter inhibition counter-screen. 310,000 tested, 3.5% active. Potency, µM (series often up to 53.6 µM), inactives show at the top dose activity, negative = inhibition, hits mostly inhibitors. Drosophila S2 Gal4-VP16 UAS-luciferase, luminescence, 20 h;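 also: Gal4-VP16 expression switched on by copper sulfate through the metallothionein promoter; potency is read from the fitted curve at half-maximal effect; nearly all actives have a fitted effect of over 50% in size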
PKM2 act: increases activity of human pyruvate kinase M2; purified PKM2, Kinase-Glo ATP luminescence, activation; response scale: 0% is enzyme alone, no compound; P14618; Potency, µM (titrated, usually from 57.5 µM), for the others: at the top dose activation, most hits filed as activators; 260,000 tested, 0.34% active; also: potency is read from the fitted curve at half-maximal effect; nearly all actives have a fitted effect of over 55% in size
Target sequence (P14618 whole entry, looked up): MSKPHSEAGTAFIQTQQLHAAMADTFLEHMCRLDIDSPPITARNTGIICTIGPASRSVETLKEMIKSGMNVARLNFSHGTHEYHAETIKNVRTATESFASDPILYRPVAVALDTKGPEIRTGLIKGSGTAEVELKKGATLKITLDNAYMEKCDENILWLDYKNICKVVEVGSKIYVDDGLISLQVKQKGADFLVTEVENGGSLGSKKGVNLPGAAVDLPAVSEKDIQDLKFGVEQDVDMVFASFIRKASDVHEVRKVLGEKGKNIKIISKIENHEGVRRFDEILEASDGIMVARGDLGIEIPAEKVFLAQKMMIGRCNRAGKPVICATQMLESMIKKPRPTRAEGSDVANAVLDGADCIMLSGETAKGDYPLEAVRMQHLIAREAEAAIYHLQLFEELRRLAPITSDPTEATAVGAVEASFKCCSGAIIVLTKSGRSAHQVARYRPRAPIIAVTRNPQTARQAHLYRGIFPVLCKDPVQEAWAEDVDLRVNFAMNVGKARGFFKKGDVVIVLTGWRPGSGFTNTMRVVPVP
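Purified hPK-M2 (>95%) run at intermediate activity with 0.1 mM ADP and 0.5 mM PEP in 50 mM imidazole pH 7.2, KCl, MgCl2; 1 h room temperature. ATP formed read by Kinase-Glo luminescence; normalized to uninhibited and no-enzyme controls.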
* hit, by the source's call; ? = inconclusive; / = no result shown; [ ] = another dose, or the depositor's remark. Most compounds without a hit are left out; they make up all but 5.6% or so of the library. Unless noted, calls follow the shape of the dose curve; as a rule, active = well fitted curve in the direction sought with a large enough effect; inconclusive = small, poorly fitted or top-dose-only effect, or another doubt; inactive = no such curve, though single readings can be large; an effect the other way counts as inactive or inconclusive. % is scaled to controls: 0 for no effect and ±100 for the full control effect.

SMILES | Six1-Eya2 blk | RORg inh | CtBP-E1A blk | Gal4-VP16 FLuc | PKM2 act
COc1ccccc1C(=O)NNC(=O)c1cccc(F)c1 | 5 | 10µM* | -2 | 10µM* | -36%
COCCNCC(=O)Nc1ccc(C)c(S(=O)(=O)N2CCCCC2)c1 | -2 | 12% | 2 | 0% | 4%
O=C(Nc1nnc(-c2ccccc2Cl)s1)c1ccccc1F | 4 | -14% | 4 | -1% | /
COc1ccc(-c2cn3c4c(sc3n2)CCCC4)cc1 | 5 | 11µM* | 5 | 10µM* | -1%
CN1CCN(C(=O)C2=NOC3(C2)C(=O)Nc2ccccc23)CC1 (stereo not drawn) | 20 | / | 0 | / | /
O=c1[nH][nH]c(-c2ccccc2)c1-c1ccccc1 | -3 | / | 0 | / | /
O=C(Nc1ccc(F)cc1)C(c1cc2ccccc2o1)N1CCN(CC(=O)N2CCCC2)CC1 (stereo not drawn) | -9 | / | -1 | / | /
CCCn1nnnc1NC(=O)COc1ccc(Cl)c(C)c1 | -8 | 5µM* | -7 | 4.5µM* | 0%
COc1ccc(C2NCCc3c2[nH]c2ccccc32)cc1COc1ccc(F)cc1 (stereo not drawn) | -21 | 10µM* | ? | 8.9µM* | -16%
C#CCOC(=O)c1ccccc1C(=O)n1nnc2ccccc21 | -3 | 18µM* | 14 | ? | -4%
COc1ccc(NC(=O)N2CCCC2C(=O)NCc2cccs2)cc1 (stereo not drawn) | 9 | 0% | 14 | -11% | -6%
O=C(/C=C/c1ccc(Cl)cc1Cl)Nc1cccc(S(=O)(=O)NC2=NCCC2)c1 | -17 | 7.1µM* | / | 8.9µM* | -6%
CC1=C(C(=O)N2CCCCCC2)CC(CC(=O)NC2CCCC2)C(=O)N1Cc1ccc(C(C)(C)C)cc1 (stereo not drawn) | 14 | / | 19 | / | /
O=C(/C=C/Sc1ccccc1)c1ccc(Cl)cc1 | -11 | ? | 51 | 14µM* | -11%
CC(C)(C)C(=O)CN1C(=O)NC2(CCCc3ccccc32)C1=O (stereo not drawn) | -1 | 25% | 7 | 3% | /
Cc1ccccc1C(=O)Nc1cccc(C(=O)N/N=C/c2cc(Cl)cc([N+](=O)[O-])c2O)c1 | ? | 1.1µM* | -73* | 2.5µM* | -3%
Oc1c(C(Nc2cccc(C(F)(F)F)c2)c2ccncc2)ccc2cccnc12 (stereo not drawn) | -92* | 4µM* | -94* | 5.6µM* | 3%
CCN(C(=O)COC(=O)c1cccc(NS(=O)(=O)c2ccc(F)c(F)c2)c1)C1CCS(=O)(=O)C1 (stereo not drawn) | / | 14% | / | -8% | 2%
CC(N=C1NS(=O)(=O)c2ccccc21)C(=O)N1CCc2ccccc2C1 (stereo not drawn) | -4 | ? | -2 | 30% | -4%
Cc1ccccc1NC(=S)NC(=O)/C=C/c1ccco1 | 0 | ? | -19 | 13µM* | 13%[11.5 µM]
Cc1ccc(Nc2nc(N/N=C/c3c[nH]c4ccccc34)nc(N3CCOCC3)n2)cc1 | -21 | 11µM* | -15 | ? | -14%
CCCn1c(N)c(C(=O)CN(C)CC(=O)Nc2c(Cl)cccc2Cl)c(=O)[nH]c1=O | 4 | / | 5 | / | /
CCOC(=O)CSc1cc(-c2ccccc2)nc2ncnn12 | 4 | -75% | -1 | 11µM* | -4%
Cc1nc2ccc(NC(=O)c3cc([N+](=O)[O-])cc([N+](=O)[O-])c3Cl)cc2s1 | -23 | ? | -4 | 3.2µM* | 2%
Cc1ccccc1C(=O)Nc1nnc(-c2ccco2)o1 | -16 | 2% | 17 | -10% | -6%
SMILES | Six1-Eya2 blk | RORg inh | CtBP-E1A blk | Gal4-VP16 FLuc | PKM2 act
O=S1(=O)N=C(N/N=C/c2ccco2)c2ccccc21 | -11 | 7.9µM* | -22 | ? | 3%
CN(CC(=O)Nc1ccccc1Cl)C(=O)CCc1nc2ccccc2c(=O)[nH]1 | 6 | / | ? | / | /
Cc1ccccc1OCCC(=O)OCC(=O)Nc1c(F)cccc1F | 0 | / | 2 | / | /
Cc1ccc(S(=O)(=O)N[C@@H](Cc2ccccc2)C(=O)CCl)cc1 | -14 | ? | 0 | 16µM* | 2%
Cn1cccc1/C=N/n1c(-c2ccco2)n[nH]c1=S | 2 | 11µM* | 10 | -4% | -9%
COc1ccc(OC)c(NC(=O)CSc2nc(=O)n(Cc3ccccn3)c3c2CCC3)c1 | 0 | / | 9 | / | /
O=C(CSc1nnc2c(n1)[nH]c1ccccc12)Nc1ccc(S(=O)(=O)Nc2ncccn2)cc1 | -76* | 23% | / | -19% | -12%
CC(c1ccco1)N(C(=O)c1cccc(Br)c1)c1ccccn1 (stereo not drawn) | -23 | 33% | 0 | ? | 3%
CC1CCCC2(C1)NC(=S)c1c(sc3c1CCCC3)N2 (stereo not drawn) | -3 | 32µM* | 24 | ? | -10%
